# JMJD2A Tudor inh = qHTS Assay for Inhibitors of JMJD2A-Tudor Domain; Lysine-specific demethylase 4A (Homo sapiens), O75164; AlphaScreen JMJD2A-Tudor / H3K4me3 peptide binding; Potency, µM (highest dose often 114 µM), inactives show at the highest dose activity change, negative = inhibition, actives largely listed as inhibitors; 390,000 compounds, 4.4% hits; AID 504339, 2011; further: on the % scale 0 is the no-effect control and ±100 the full control effect; nearly all actives have a fitted effect of over 50% in size
# HP1b binding inh = HTS for Inhibitors of HP1-beta Chromodomain Interactions with Methylated Histone Tails. Chromobox protein homolog 1 (Homo sapiens), P83916. 390,000 compounds, 0.56% hits. Potency, µM (top dose mostly 114 µM), for inactives: top-dose activity change, negative = inhibition, hits mostly inhibitors. AlphaScreen HP1-beta / biotin-H3K9me3 peptide binding; further: nearly all actives have a fitted effect of over 70% in size
#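 AlphaScreen: HP1-beta (50 nM) preformed 30 min with biotin-H3(1-18)K9me3 peptide (50 nM) in PBS pH 7.4, 0.01% Tween-20. Compound added for 30 min at RT, then streptavidin donor/nickel chelate acceptor beads (10 ug/mL) for 30 min.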
# GLS inhibitor = qHTS for Inhibitors of Glutaminase (GLS). GLS enzymatic activity, qHTS titration. Potency, µM (top dose mostly 45.5 µM), for inactives: at the highest dose activity change, negative = inhibition, most hits filed as inhibitors. 410,000 compounds, 0.21% hits. AID 624170, 2012; further: on the % scale 0 is the no-effect control and ±100 the full control effect
# Target sequence (O94925 whole entry, looked up): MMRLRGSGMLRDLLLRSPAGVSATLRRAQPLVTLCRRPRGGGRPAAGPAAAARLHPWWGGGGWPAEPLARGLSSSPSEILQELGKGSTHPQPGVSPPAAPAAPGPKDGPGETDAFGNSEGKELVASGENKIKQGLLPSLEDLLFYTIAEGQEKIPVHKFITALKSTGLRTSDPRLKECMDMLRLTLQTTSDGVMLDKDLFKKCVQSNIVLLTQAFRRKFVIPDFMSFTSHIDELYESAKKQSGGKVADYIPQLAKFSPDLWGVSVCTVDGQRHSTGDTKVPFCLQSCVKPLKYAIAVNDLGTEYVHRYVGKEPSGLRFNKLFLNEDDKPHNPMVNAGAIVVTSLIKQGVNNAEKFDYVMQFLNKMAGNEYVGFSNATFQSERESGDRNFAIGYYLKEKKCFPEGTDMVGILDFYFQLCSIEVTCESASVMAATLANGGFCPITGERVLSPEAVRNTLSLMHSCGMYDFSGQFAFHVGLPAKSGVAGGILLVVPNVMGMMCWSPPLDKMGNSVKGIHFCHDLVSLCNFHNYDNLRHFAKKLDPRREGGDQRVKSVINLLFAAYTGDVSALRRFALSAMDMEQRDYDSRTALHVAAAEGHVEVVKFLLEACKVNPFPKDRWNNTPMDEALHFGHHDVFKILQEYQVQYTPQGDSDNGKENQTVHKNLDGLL
#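 Two-point fluorescence kinetic (t0, 30 min RT) for hKGA; glutamate detected via glutamate oxidase–HRP–Amplex Red. Substrate: 1 mM L-glutamine solution; buffer 45 mM KH2PO4, pH 8.2.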
# BAZ2B inh = qHTS Assay for Inhibitors of BAZ2B; AlphaScreen BAZ2B-H3K14Ac peptide displacement; Bromodomain adjacent to zinc finger domain protein 2B (Homo sapiens), Q9UIF8; Potency, µM (top dose mostly 114 µM), for the others: at the highest dose activity change, negative = inhibition, usual class: inhibitors; 360,000 compounds, 4.4% hits; further: on the % scale 0 is the no-effect control and ±100 the full control effect; nearly all actives have a fitted effect of over 60% in size
#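 Compounds, titrated to a top concentration of 110 uM, were incubated 30 min at room temperature with preformed BAZ2B/acetyl-K14 H3 peptide complex (50 nM each). Proximity signal was measured by AlphaScreen after 20 min with beads.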
# G9a inh = qHTS Assay for Inhibitors of Histone Lysine Methyltransferase G9a; Histone-lysine N-methyltransferase EHMT2 (Homo sapiens), Q96KQ7; G9a H3K9 monomethylation, AlphaScreen, 2 h; Potency, µM (doses to about 102 µM), for the others: top-dose activity, negative = inhibition, most hits filed as inhibitors; 350,000 compounds, 8.8% hits; AID 504332, 2011; further: on the % scale 0 is the no-effect control and ±100 the full control effect; nearly all actives have a fitted effect of over 75% in size
#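 AlphaScreen detection with an anti-monomethyl H3K9 antibody quantified product after a 2 h room-temperature reaction containing 500 nM biotinylated H3K9 peptide, 20 µM SAM and 20 nM enzyme, which had been preincubated 15 min with compound.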
# Starred values were filed as active, the others as inactive; u = inconclusive; x = no result shown; ! = not confirmed by another sample; [ ] = another dose, or the depositor's remark. Compounds with a hit are over-represented: about 10% of the library has one in this group of screens. The call rests on the fitted dose curve; in most records, active means well fitted curve in the direction sought with a large enough effect; inconclusive means small, poorly fitted or top-dose-only effect, or another doubt; inactive means no such curve, though single readings can be large; an effect the other way counts as inactive or inconclusive. Potency means the concentration at half of the fitted maximal effect.
SMILES,JMJD2A Tudor inh,HP1b binding inh,GLS inhibitor,BAZ2B inh,G9a inh
CN1OC[C@@H]2COc3ccc4ccccc4c3[C@@H]21,-7%,56%,-3%,-2%,-8%
CCOC(=O)C1(CCOc2ccccc2)CCN(Cc2cnc(SC)nc2)CC1,0%,64%,-7%,u,50µM*
CSc1ncc(Cl)c(C(=O)O)n1 (tested in a mixture with another compound),79µM*,15%,-2%,u,x
O=C(N/N=C/c1c(O)n(-c2ccccc2)c(=O)[nH]c1=O)c1ccncc1,u,46%,-15%,u,-2%[59 µM]
CC(C)N(C(=O)CCl)c1ccccc1,-12%,32%,1%,x,x
Cn1c(=O)c2c(nc(N/N=C/c3c(O)n(C4CCCCC4)c(=S)[nH]c3=O)n2C)n(C)c1=O,79µM*,u,u,50µM*,22µM*
Cc1ccc(/C=C2\C(=O)NC(=O)N(CCc3ccc(F)cc3)C2=O)s1,-2%,31%,-6%,-11%,u
CCCCCOc1c(OC)ccc2cc(C(=O)NCc3ccc4c(c3)OCO4)c(=O)[nH]c12,x,x,x,x,36%[59 µM]
Nc1c2c(nc3sc4c(c13)CCCC4)CCCC2,-8%,17%,0%,-11%,x
COc1ccc2[nH]c3c(c2c1)CCN=C3C,35µM*,-29%,3%,45µM*,8.9µM*
CCc1ccc(CN2CCN(Cc3cc(Br)ccc3O)CC2)cc1,22µM*,25µM*,21%,45µM*,25µM*
COc1ccc(CC(=O)Nc2ccc(C#N)c(Cl)c2)cc1S(=O)(=O)N1CCOCC1,-10%,18%,24%,u,40µM*
O=c1cccc2n1CC1CNC[C@H]2C1,-8%,38%,-5%,-3%,-3%[59 µM]
CN1CC[C@@]2(C)c3cc(O)ccc3N(C)C2O1 (some centres undefined),-21%,-16%,2%,x,x
CC12CCCCC1N(O)CN2O (centres undefined),u,46%,23%,4%,7.9µM*
C/C(=N\NC(=O)c1ccccc1Cl)c1c(O)n(C2CCCCC2)c(=O)[nH]c1=O,-22%,29%,4%,-1%,2%
CCOc1cc(C=C2C(=O)NC(=O)NC2=O)ccc1OCC(=O)N1CCOCC1,-8%,53%,-15%,-5%,8.9µM*
O=C1CN=C(c2ccccc2)c2cc(Cl)ccc2N1Cc1ccc(Cl)cc1,-17%,8%,-15%,-2%,-10%[59 µM]
Cc1ccc(/C=C2/C(=O)NC(=O)N(Cc3ccc(F)cc3)C2=O)o1,x,x,x,-16%,x
COC(=O)C1=C(c2ccc(S(C)(=O)=O)cc2)C[C@@H]2CC[C@H]1N2C(=O)NCc1ccco1,-11%,20%,-1%,x,x
C[N+]12CCC(CC1)C(C(O)(c1ccccc1)c1cccs1)C2 (centres undefined),-31%,15%,-1%,0%,14µM*
Cc1ccc(C2N(c3cc(C)on3)C(=O)C3CCCN32)cc1 (centres undefined),-31%[57.1 µM],25%,0%,-35%,35µM*
Nc1ccc(S(=O)(=O)N2CCCCC2c2cccnc2)cc1 (centres undefined),-3%,51%,-2%,8%,-48%
O=C1NC(=O)C2(Cc3ccccc3N3CCCC32)C(=O)N1c1ccccc1 (centres undefined),-16%,50%,-18%,13%,28µM*
CCCCCP(=O)(O)c1ccccc1,-13%,20%,5%,x,-1%[59 µM]
SMILES,JMJD2A Tudor inh,HP1b binding inh,GLS inhibitor,BAZ2B inh,G9a inh
CC(=O)c1cn(Cc2ccc(F)cc2)c2ccccc12,-2%,23%,-4%,-33%,14%
CC(C)Cn1c(-c2cccc(S(=O)(=O)N3CCOCC3)c2)n[nH]c1=S,7.1µM*,12%,-1%,x,x
Cc1cc(/C=C2\C(=O)NC(=O)N(Cc3ccccc3Cl)C2=O)c(C)n1-c1ccc(C(=O)O)cc1,u,71µM*,133%,50µM*,25µM*
Cc1ccc2c(c1)=C/C(=C\c1c(O)[nH]c(=S)[nH]c1=O)C(=O)N=2,x,x,x,u,3.5µM*
O=c1[nH]c(O)c(N=Nc2cc([N+](=O)[O-])ccc2O)c(=O)[nH]1,89µM*,u,29%,50µM*,45µM*
Cc1cccc(C(=O)NC(Oc2ccccc2)C(Cl)(Cl)Cl)c1 (centres undefined),40µM*,0%,-21%,10%,4%[59 µM]
CC(=O)Nc1ccccc1C(=O)OCc1cccc(F)c1,18%,41%,-10%,20%,52%
Cc1cc(C)cc(N2C(=O)NC(=O)/C(=C/c3cccn3-c3ccc(Cl)cc3)C2=O)c1,-3%,41%,-3%,-10%,32µM*
Cc1c(NP(=O)(C(C)(C)C)C(C)(C)C)c(=O)n(-c2ccccc2)n1C,-14%,48%,13%,-9%,4%
CC(C)CCC1(CN2CCCC2=O)C(=O)NC(=O)NC1=O,-14%,27%,7%,3%,-18%[59 µM]
O=C(Nc1ccccc1)N1CCCC2(CCN(C(=O)Oc3ccccc3)CC2)C1,x,x,x,x,1%[12.7 µM]
O=C1NCN(c2ccccc2)C12CCN(C(c1cccc3ccccc13)c1nnnn1C1CCCCC1)CC2 (centres undefined),x,x,-13%,x,x
CCC(C)N1CCN(C(=O)COc2ccc3ccccc3c2)CC1 (centres undefined),2.8µM*,50µM*,13%,18µM*,1.8µM*
C[C@]12CC[C@@H]3c4cc(O)c(O)cc4CC[C@H]3[C@@H]1CC[C@@H]2O,13µM*,u,8.9µM*,u,8.9µM*
CC(O)(CS(=O)(=O)c1cccc(C(F)(F)F)c1)C(=O)Nc1ccc(C(F)(F)F)cc1 (centres undefined),-12%,8%,6%,11%,8%[0.0925 µM]
CCCCC[C@@H](/C=C/C=C\C/C=C\C/C=C\CCCC(=O)O)OO,x,x,x,x,27%[59 µM]
CC(C)N1CCN(Cc2cccc([N+](=O)[O-])c2)CC1,0.89µM*,u,-26%,50µM*,3.5µM*
CN1CCc2nc(SCc3cccc(Br)c3)c(C#N)cc2C1,2%,22%,-6%,-11%,-14%
COc1ccc(NC(=O)N2C[C@@H]3C[C@@H](C2)c2cccc(=O)n2C3)cc1,-7%,14%,20%,-3%,x
CCOc1ccccc1-n1c(O)c(C=NCc2ccc3c(c2)OCO3)c(=O)[nH]c1=O,12%,22%,-1%,8%,-6%
CN(C(=O)CSc1nc2ccc(NC(=O)COc3ccc(Cl)cc3)cc2s1)c1ccccc1,-8%,39%,6%,-4%,7%[59 µM]
O=[N+]([O-])c1cc(I)c(O)c(I)c1,x,x,11%,x,6%[59 µM]
N[C@@H](Cc1cc(Br)c(O)c(Br)c1)C(=O)O,x,x,x,-7%,35µM*
CC(C)n1c(/C=C\[C@@H](O)C[C@@H](O)CC(=O)O)c(-c2ccc(F)cc2)c2ccccc21,x,x,x,x,12%[21.5 µM]
